Data on eight compounds can be found in PubChem BioAssay (NCI).

This is part of a sample that, as a whole, favours compounds with a hit. Of some 83,000 tested, about 20% had one in any assay.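 Single-dose data. Exposure time 48 hours. Values below 10 considered active.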 A number with no mark means an inactive call. Activity calls are given as the source filed them.

Test systems include DU-145 prostate; K-562 leukemia; MALME-3M melanoma; MDA-MB-231 breast; RXF 393 renal; SF-268 CNS; SF-295 CNS; SF-539 CNS; UACC-257 melanoma; M14 melanoma; HCT-15 colon; HT29 colon; SNB-75 CNS; SNB-19 CNS; U251 CNS; SK-MEL-5 melanoma; UACC-62 melanoma; LOX IMVI melanoma; SK-MEL-28 melanoma; PC-3 prostate.
Holding throughout (assay): NCI-60 one-dose screen, 48 h (100 = growth as untreated, 0 = no growth, -100 = all killed)
Holding throughout (conditions): 10 µM unless noted

Regarding `CS(=O)(=O)c1ccc(C(=O)N/N=C/c2ccc3c(c2)OCO3)cc1`, the growth in the assay on DU-145 prostate was 108%; in the assay with K-562 leukemia, 85.5%; in the assay with MALME-3M melanoma, 105%; in the assay on MDA-MB-231 breast, 107%; in the assay on RXF 393 renal it was 120%; with SF-268 CNS it was 104%. In addition, the growth in the assay with SF-295 CNS was 101%; in the assay on SF-539 CNS, 105%; in the assay on UACC-257 melanoma it was 59.1%; in the assay with M14 melanoma it was 106%; with HCT-15 colon, 100%; with HT29 colon, 88.9%. Also, the growth with SNB-75 CNS is 94.4%; in the assay with SNB-19 CNS it was 98.5%; in the assay with U251 CNS, 92.3%; in the assay on SK-MEL-5 melanoma, 106%; in the assay on UACC-62 melanoma, 98%; with LOX IMVI melanoma, 96.5%. Besides, the growth in the assay with SK-MEL-28 melanoma is 114%.

With `COc1ccc(-c2cnc(-c3ccncc3-c3cccc(OC)c3)o2)cc1`, the growth in the assay with DU-145 prostate is 0.973% (active); with K-562 leukemia, 7.13% (active); in the assay with MALME-3M melanoma it was 92%; in the assay with MDA-MB-231 breast, -9.9% (active); in the assay on RXF 393 renal, 43.1%; with SF-268 CNS, 18.2%. The growth was -8.54% (active) with SF-295 CNS; -0.0741% (active) in the assay on SF-539 CNS; 83.6% with UACC-257 melanoma; 23.9% in the assay on M14 melanoma; 7.4% (active) in the assay on HCT-15 colon; -36.6% (active) with HT29 colon. Also, the growth with SNB-75 CNS was 41.2%; in the assay with SNB-19 CNS it was 25.8%; in the assay with U251 CNS it was 24.3%; in the assay on SK-MEL-5 melanoma, -20.4% (active); with UACC-62 melanoma it was 24.9%; in the assay on LOX IMVI melanoma it was 27.3%. The growth in the assay on SK-MEL-28 melanoma is 57.6%.

As to `CN(C)c1nc(-c2ccco2)n2nc(-c3ccc(Cl)cc3)cc2n1`, the growth with DU-145 prostate is 77%; in the assay on K-562 leukemia, 67.4%; in the assay with MALME-3M melanoma it was 98.6%; with MDA-MB-231 breast, 54.3%; in the assay with RXF 393 renal it was 51%; in the assay with SF-268 CNS it was 66.6%. The growth is 56% in the assay with SF-295 CNS; 63.4% in the assay with SF-539 CNS; 98.7% in the assay on UACC-257 melanoma; 87% in the assay on M14 melanoma; 92.7% in the assay on HCT-15 colon; 58.6% with HT29 colon. The growth was 20.9% with SNB-75 CNS; 77.9% in the assay on SNB-19 CNS; 64.7% with PC-3 prostate; 81.2% with SK-MEL-5 melanoma; 87% in the assay on UACC-62 melanoma; 50.5% in the assay with LOX IMVI melanoma. Also, the growth in the assay on SK-MEL-28 melanoma was 94.8%.

With `Fc1cc(-c2cnc3nonc3n2)c(Cl)cc1Cl`, the growth in the assay with DU-145 prostate is 85.3%; in the assay on K-562 leukemia, 28.9%; with MALME-3M melanoma it was 41.1%; in the assay on MDA-MB-231 breast, 83.4%; with RXF 393 renal, 93%; with SF-268 CNS it was 90.9%. Further, the growth is 99.4% in the assay on SF-295 CNS; 110% in the assay with SF-539 CNS; 96% in the assay on UACC-257 melanoma; 76.8% with M14 melanoma; 51% in the assay with HCT-15 colon; 87.9% in the assay with HT29 colon. The growth in the assay on SNB-75 CNS is 99.9%; in the assay on SNB-19 CNS, 90.4%; in the assay on U251 CNS, 109%; in the assay with SK-MEL-5 melanoma, 98.3%; in the assay with UACC-62 melanoma, 82.3%; in the assay on LOX IMVI melanoma, 101%. For the same compound, the growth in the assay on SK-MEL-28 melanoma is 91.8%.

With `COc1cc(OC)c(Cl)cc1N`, the growth was 114% in the assay with DU-145 prostate; 95.5% in the assay on K-562 leukemia; 134% in the assay on MALME-3M melanoma; 94.8% in the assay on MDA-MB-231 breast; 110% with RXF 393 renal; 104% in the assay with SF-268 CNS. Moreover, the growth was 135% in the assay on SF-295 CNS; 95.4% in the assay with SF-539 CNS; 111% in the assay on UACC-257 melanoma; 115% in the assay on M14 melanoma; 96.6% in the assay with HCT-15 colon; 107% in the assay with HT29 colon. Further, the growth was 101% in the assay on SNB-75 CNS; 100% in the assay on SNB-19 CNS; 104% in the assay with U251 CNS; 112% in the assay with SK-MEL-5 melanoma; 97.8% in the assay with UACC-62 melanoma; 101% with LOX IMVI melanoma. In addition, the growth in the assay with SK-MEL-28 melanoma was 109%.

With `COc1ccc2c(c1)sc1nc(-c3ccccc3)c(-c3cccc4ccccc34)n12`, the growth is 18.9% in the assay with DU-145 prostate; 15% with K-562 leukemia; 51.5% in the assay on MALME-3M melanoma; 39.7% in the assay with MDA-MB-231 breast; 7.5% (active) in the assay with RXF 393 renal; 50.8% in the assay on SF-268 CNS. The growth in the assay on SF-295 CNS was -38.7% (active); in the assay on SF-539 CNS, 0.248% (active); in the assay with UACC-257 melanoma, 68.4%; in the assay on M14 melanoma, 21%; in the assay on HCT-15 colon, 23%; in the assay with HT29 colon, 1.35% (active). Moreover, the growth in the assay with SNB-75 CNS is 23.2%; in the assay with SNB-19 CNS, 29.8%; in the assay on PC-3 prostate, 24.3%; with SK-MEL-5 melanoma, 24.9%; in the assay with UACC-62 melanoma it was 35.5%; in the assay with LOX IMVI melanoma, 38.6%.

With `CCCCCCCC/C=C\CCCCCCCC(=O)OCCCCCC`, the growth was 103% in the assay on DU-145 prostate; 100% in the assay with K-562 leukemia; 120% in the assay on MALME-3M melanoma; 136% in the assay on MDA-MB-231 breast; 104% with RXF 393 renal; 108% in the assay on SF-268 CNS. For the same compound, the growth is 95.6% in the assay on SF-295 CNS; 109% in the assay on SF-539 CNS; 95.7% with UACC-257 melanoma; 112% in the assay with M14 melanoma; 101% in the assay with HCT-15 colon; 109% in the assay with HT29 colon. The growth is 117% with SNB-75 CNS; 112% in the assay with SNB-19 CNS; 91.5% in the assay with PC-3 prostate; 108% in the assay on SK-MEL-5 melanoma; 110% with UACC-62 melanoma; 98.8% in the assay on LOX IMVI melanoma.

As for `O=C(Nc1cccc(-n2ccc3c(NC(=O)c4ccccc4)nccc32)c1)c1ccc(N2CCOCC2)c(C(F)(F)F)c1`, the growth was 18.7% in the assay on DU-145 prostate; 5.25% (active) in the assay on K-562 leukemia; 53.4% with MALME-3M melanoma; 20.8% in the assay on MDA-MB-231 breast; -59.8% (active) in the assay on RXF 393 renal; 24.2% with SF-268 CNS. Besides, the growth with SF-295 CNS was -15.4% (active); in the assay on SF-539 CNS, 11.9%; in the assay with UACC-257 melanoma it was 58%; in the assay with M14 melanoma, 38.6%; in the assay on HCT-15 colon, 14.1%; in the assay on HT29 colon, 2.15% (active). Moreover, the growth with SNB-75 CNS was -12.5% (active); in the assay on SNB-19 CNS it was 43.3%; in the assay on U251 CNS, 15.5%; in the assay on SK-MEL-5 melanoma, -68.6% (active); in the assay with UACC-62 melanoma, 40.1%; with LOX IMVI melanoma, 9.86% (active). In addition, the growth in the assay on SK-MEL-28 melanoma is 32.8%.
